Experimental data as given in PubChem BioAssay (NCI).
About 83,000 compounds went through this panel and 20% of them were active in at least one assay; those are over-represented in the sample as a whole.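 Note: values are percent growth. 100 is the growth of untreated cells, values between 100 and 0 indicate rising inhibition; between -100 and 0 indicates cell death.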 Values without a mark were called inactive. Calls of active or inactive are those of the source. How the source made its calls: active means growth percent below 10; inactive means the rest.

Tests used:
Test in all cases: NCI-60 one-dose screen, 48 h (100 = growth as untreated, 0 = no growth, -100 = all killed)
Details in all cases: 10 µM unless noted
SR leukemia = tested on: SR leukemia
RPMI-8226 leukemia = tested on: RPMI-8226 leukemia
OVCAR-8 ovarian = tested on: OVCAR-8 ovarian
OVCAR-5 ovarian = tested on: OVCAR-5 ovarian
OVCAR-4 ovarian = tested on: OVCAR-4 ovarian
SK-OV-3 ovarian = tested on: SK-OV-3 ovarian
OVCAR-3 ovarian = tested on: OVCAR-3 ovarian
HS 578T breast = tested on: HS 578T breast
NCI/ADR-RES ovarian = tested on: NCI/ADR-RES ovarian
IGROV1 ovarian = tested on: IGROV1 ovarian

Structure (SMILES)	growth (SR leukemia)	growth (RPMI-8226 leukemia)	growth (OVCAR-8 ovarian)	growth (OVCAR-5 ovarian)	growth (OVCAR-4 ovarian)	growth (SK-OV-3 ovarian)	growth (OVCAR-3 ovarian) [%]	growth (HS 578T breast)	growth (NCI/ADR-RES ovarian)	growth (IGROV1 ovarian)
CCc1ccc(-c2nc(SCC(=O)NC3CCCCC3)n[nH]2)cc1	12.6%	32.8%	70%	94.2%	72.6%	84.8%	64	74.6%	75.4%	–
CC(=O)Nc1ccc(C(=O)COc2ccc(/C=C3\CCc4ccccc4C3=O)cc2)cc1	84.4%	83.3%	98.8%	101%	104%	117%	111	99%	96.2%	–
O=c1[nH]cc(Nc2cc(Cl)c3nonc3c2[N+](=O)[O-])c(=O)[nH]1	100%	96.2%	98.4%	98.1%	121%	104%	123	47.8%	96%	–
COc1ccc2c(c1)c(CC(=O)[Se]C)c(C)n2C(=O)c1ccc(Cl)cc1	13.4%	62.6%	-46.9% (active)	36.8%	37.2%	40.7%	–	8.49% (active)	3.71% (active)	-3.14% (active)
COc1cc(C2=NN(C=O)C(c3cccc(Nc4ccnc5cc(Cl)ccc45)c3)C2)cc(OC)c1OC (centres undefined)	9.32% (active)	53.7%	70%	94.2%	69.3%	80.5%	–	–	65.5%	102%
Cc1ccc2c(c1)C(=O)/C(=C\Nc1ccc(C(N)=O)cc1)C(O)O2 (centres undefined)	97.1%	46.5%	97.1%	110%	101%	107%	84.6	97.4%	110%	–
CC(NNC(=S)N1CCCCCC1)c1ccc2ccccc2n1 (centres undefined)	34.5%	56.1%	18.1%	50.3%	30.2%	50.9%	–	78.5%	20.8%	19.3%
COc1ccc(CNC(=O)c2c(C)n([O-])c3ccccc3[n+]2=O)cc1	97.4%	96.3%	96.5%	89.9%	97.7%	99.3%	115	111%	–	–
O=C(c1ccc(N2CCOCC2)cc1[N+](=O)[O-])N1CCOCC1	423%	128%	73.5%	102%	52%	110%	110	33%	108%	–
CCSc1nc(-c2cccs2)n2nc(-c3ccco3)cc2n1	92.7%	53.9%	99.8%	97.3%	68.9%	106%	–	108%	103%	87.5%
O=C1c2cccc3c([N+](=O)[O-])ccc(c23)C(=O)N1CCCCl	-6.13% [100 µM] (active)	-11.6% [100 µM] (active)	-64.2% [100 µM] (active)	-92.5% [100 µM] (active)	-97% [100 µM] (active)	-99.6% [100 µM] (active)	–	23.3% [100 µM]	-37.9% [100 µM] (active)	-57.7% [100 µM] (active)
O=C(/C=C(\Nc1ccccc1)c1ccccc1)c1cn(-c2ccc([N+](=O)[O-])cc2)nn1	69.4%	84%	53.5%	116%	87.9%	106%	112	63%	111%	–
O=C1/C(=C\c2coc3ccccc3c2=O)c2ccccc2N1c1c(Cl)cccc1Cl	19.5%	10.2%	31.6%	102%	49.5%	74.8%	–	27.4%	36.1%	48.7%
CCC(C)C1NC(=O)C(CCNCS(=O)(=O)O)NC(=O)C(NC(=O)C(CCNCS(=O)(=O)O)NC(=O)C(NC(=O)C(CCNCS(=O)(=O)O)NC(=O)CCCCC(C)C)C(C)O)CCNC(=O)C(C(C)O)NC(=O)C(CCNCS(=O)(=O)O)NC(=O)C(CCNCS(=O)(=O)O)NC(=O)C(C(C)CC)NC1=O (centres undefined)	16.4%	22.6%	78.7%	73.1%	58.1%	40.3%	–	–	107%	56.8%
COc1ccc(CNC(=O)c2c(C)n([O-])c3cc(F)c(F)cc3[n+]2=O)cc1	37.5%	86%	88%	99.5%	116%	111%	56	97.3%	108%	–
Cc1cc(C)nc(NS(=O)(=O)c2ccc(Nc3nc4nc(SCc5ccccc5)nc(-c5ccc(O)cc5)c4c(=O)[nH]3)cc2)n1	85.7%	66.7%	97%	96.2%	104%	94.9%	120	103%	97.3%	–
COc1ccc2nc(-c3ccc(Cl)cc3)cc(-c3nnc(SCC(=O)Nc4ccc(C(C)=O)cc4)n3-c3ccccc3)c2c1	83.7%	104%	102%	96.4%	93.7%	93.9%	–	99.5%	95.2%	107%
O=C(O)CCNS(=O)(=O)c1ccc(-c2ccccc2)cc1	88.9%	69%	97.7%	107%	101%	107%	114	9.34% (active)	108%	–
CSc1nc(-c2ccc(O)cc2O)c2c(=O)[nH]c(Nc3ccc(S(=O)(=O)Nc4nc(C)cc(C)n4)cc3)nc2n1	63.3%	99.2%	107%	90%	108%	105%	98.1	119%	97.5%	–
Cc1ccc(S(=O)(=O)NCCN2c3nc4ccccc4cc3Sc3cc4ccccc4nc32)cc1	73.7%	78.7%	34.1%	85.6%	22.9%	53.3%	83.7	33.4%	63.1%	–
O=C(COc1cccc(/C=C2\Oc3ccc4ccccc4c3C2=O)c1)c1ccc([N+](=O)[O-])cc1	3.73% (active)	79.9%	97.6%	100%	81.8%	88.9%	103	93.1%	102%	–
COC(=O)[C@H](Cc1cn(C)cn1)NC(=O)[C@@H](NC(=O)Nc1cc(C(F)(F)F)cc(C(F)(F)F)c1)C(C)C	-33.5% [100 µM] (active)	-42.9% [100 µM] (active)	-80% [100 µM] (active)	-96.1% [100 µM] (active)	-96.5% [100 µM] (active)	-100% [100 µM] (active)	–	0.492% [100 µM] (active)	-21.6% [100 µM] (active)	-70.9% [100 µM] (active)
COc1cc(/C=C\C(C)=N\Nc2ccccc2)ccc1O	39.3%	76.3%	90.5%	84.7%	85.6%	121%	–	92.1%	77.4%	96%
COc1cccc(C2=NN(C(C)=O)C(c3cc(OC)c(OC)c(OC)c3)C2)c1 (centres undefined)	-6.23% (active)	4.18% (active)	37.5%	58.3%	48.5%	30.4%	33.1	15.4%	19%	–
Cc1ccccc1NC(=O)NC(CC(N)=O)c1ccc2c(c1)nc(-c1cccc(Oc3ccc(C(C)(C)C)cc3)c1)n2CCCN1CCCCC1C (centres undefined)	-33.9% (active)	-29.2% (active)	3.11% (active)	88.8%	66.5%	103%	–	6.75% (active)	94.3%	46.4%
COC(=O)c1cc2oc(/C=N\NC(=O)c3cc4oc(C)c(C)c4[nH]3)cc2[nH]1	51.4%	35.1%	108%	111%	118%	100%	128	108%	102%	–
COc1ccc(-c2ccc(O)c(C(=O)/C=C/c3cc(OC)c(OC)c(OC)c3)c2)cc1	56.2%	24.7%	71.8%	106%	79.6%	77.6%	–	113%	69.9%	78.3%
COc1ccc(C(=O)COc2ccc(/C=C3\Oc4ccc5ccccc5c4C3=O)cc2)cc1	40.2%	66.8%	90.6%	106%	88.9%	97.8%	115	96.3%	97.4%	–
